# Measurements from the supplement of paper PMC12282887.
# ± gives the standard deviation of the averaged measurements.
# Experiments:
# Assay in all cases: promoter activity interaction Z-score (Lux/OD deviation from empty-vector control); higher = stronger promoter induction by the compound
# [1] = system: E. coli BW25113 acrABp lux reporter
# Summary of the method: (§1)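 E. coli BW25113, as wild type or one of three single-gene deletion strains, carried low-copy luxCDABE promoter reporters and grew in 40 µl LB Lennox in 384-well plates at 37°C, with OD600 and luminescence read every 30 min for 12 h. Each compound was run at four 1:2 dilutions in biological duplicates, integration spanned 0–8 h for wild type and 1–9 h for deletion strains, and wells under 10% of the median growth value were dropped. The score is the Z-transformed residual of growth-normalised luminescence fitted against a control.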
# [2] = system: E. coli BW25113 micFp lux reporter
# Summary of the method: as §1
# [3] = system: E. coli BW25113 ompFp lux reporter
# Summary of the method: as §1
# [4] = system: E. coli BW25113 robp lux reporter
# Summary of the method: as §1
# [5] = system: E. coli BW25113 soxSp lux reporter
# Summary of the method: as §1
# [6] = system: E. coli BW25113 tolCp lux reporter
# Summary of the method: as §1
# [7] = 0.64 µg/ml, genetic background: wild type
# [8] = 0.64 µg/ml, genetic background: ΔmarA
# [9] = 0.64 µg/ml, genetic background: Δrob
# [10] = 0.64 µg/ml, genetic background: ΔsoxS
# [11] = 1.3 µg/ml, genetic background: wild type
# [12] = 1.3 µg/ml, genetic background: ΔmarA
# [13] = 1.3 µg/ml, genetic background: Δrob
# [14] = 1.3 µg/ml, genetic background: ΔsoxS
# [15] = 2.6 µg/ml, genetic background: wild type
# [16] = 2.6 µg/ml, genetic background: ΔmarA
# [17] = 2.6 µg/ml, genetic background: Δrob
# [18] = 2.6 µg/ml, genetic background: ΔsoxS
# [19] = 5.1 µg/ml, genetic background: wild type
# [20] = 5.1 µg/ml, genetic background: ΔmarA
# [21] = 5.1 µg/ml, genetic background: Δrob
# [22] = 5.1 µg/ml, genetic background: ΔsoxS
compound,measurement,setting,value
C[n+]1ccc(-c2cc[n+](C)cc2)cc1 [Paraquat],promoter activity interaction Z-score,[1]; [7],0.0325 ± 0.07
same,promoter activity interaction Z-score,[1]; [8],0.871 ± 1.1
same,promoter activity interaction Z-score,[1]; [9],0.287 ± 0.14
same,promoter activity interaction Z-score,[1]; [10],-0.155 ± 0.38
same,promoter activity interaction Z-score,[1]; [11],-0.0426 ± 0.21
same,promoter activity interaction Z-score,[1]; [12],0.412 ± 0.8
same,promoter activity interaction Z-score,[1]; [13],0.484 ± 0.32
same,promoter activity interaction Z-score,[1]; [14],0.177 ± 0.18
same,promoter activity interaction Z-score,[1]; [15],0.406 ± 0.016
same,promoter activity interaction Z-score,[1]; [16],0.865 ± 0.77
same,promoter activity interaction Z-score,[1]; [17],0.362 ± 0.13
same,promoter activity interaction Z-score,[1]; [18],0.148 ± 0.023
same,promoter activity interaction Z-score,[1]; [19],0.966 ± 0.12
same,promoter activity interaction Z-score,[1]; [20],0.0695 ± 0.017
same,promoter activity interaction Z-score,[1]; [21],1.06 ± 0.54
same,promoter activity interaction Z-score,[1]; [22],0.747 ± 0.85
same,promoter activity interaction Z-score,[2]; [7],0.149 ± 0.24
same,promoter activity interaction Z-score,[2]; [8],1.489 ± 0.0083
same,promoter activity interaction Z-score,[2]; [9],1.28 ± 0.4
same,promoter activity interaction Z-score,[2]; [10],-0.129 ± 0.0025
same,promoter activity interaction Z-score,[2]; [11],0.566 ± 0.14
same,promoter activity interaction Z-score,[2]; [12],2.36 ± 0.1
same,promoter activity interaction Z-score,[2]; [13],2.69 ± 0.87
same,promoter activity interaction Z-score,[2]; [14],-0.0229 ± 0.11
same,promoter activity interaction Z-score,[2]; [15],1.23 ± 0.11
same,promoter activity interaction Z-score,[2]; [16],3.79 ± 0.15
same,promoter activity interaction Z-score,[2]; [17],4.57 ± 1.3
same,promoter activity interaction Z-score,[2]; [18],-0.156 ± 0.22
same,promoter activity interaction Z-score,[2]; [19],3.89 ± 0.099
same,promoter activity interaction Z-score,[2]; [20],5.91 ± 1.2
same,promoter activity interaction Z-score,[2]; [21],8.849 ± 0.017
same,promoter activity interaction Z-score,[2]; [22],-0.509 ± 0.16
same,promoter activity interaction Z-score,[3]; [7],0.528 ± 0.083
same,promoter activity interaction Z-score,[3]; [8],0.49 ± 0.27
same,promoter activity interaction Z-score,[3]; [9],0.489 ± 0.56
same,promoter activity interaction Z-score,[3]; [10],0.272 ± 0.36
same,promoter activity interaction Z-score,[3]; [11],0.484 ± 0.34
same,promoter activity interaction Z-score,[3]; [12],0.321 ± 0.0078
same,promoter activity interaction Z-score,[3]; [13],0.81 ± 0.54
same,promoter activity interaction Z-score,[3]; [14],0.308 ± 0.03
same,promoter activity interaction Z-score,[3]; [15],0.864 ± 0.28
same,promoter activity interaction Z-score,[3]; [16],0.472 ± 0.45
same,promoter activity interaction Z-score,[3]; [17],1.09 ± 0.6
same,promoter activity interaction Z-score,[3]; [18],0.514 ± 0.2
same,promoter activity interaction Z-score,[3]; [19],1.34 ± 0.52
same,promoter activity interaction Z-score,[3]; [20],0.867 ± 0.69
same,promoter activity interaction Z-score,[3]; [21],1.96 ± 1.2
same,promoter activity interaction Z-score,[3]; [22],-2.03
same,promoter activity interaction Z-score,[4]; [7],-0.182 ± 0.091
same,promoter activity interaction Z-score,[4]; [8],0.325 ± 0.15
same,promoter activity interaction Z-score,[4]; [9],0.533 ± 0.16
same,promoter activity interaction Z-score,[4]; [10],0.786 ± 0.081
same,promoter activity interaction Z-score,[4]; [11],0.394 ± 0.0088
same,promoter activity interaction Z-score,[4]; [12],-0.0344 ± 0.25
same,promoter activity interaction Z-score,[4]; [13],0.769 ± 0.054
same,promoter activity interaction Z-score,[4]; [14],1.6 ± 0.18
same,promoter activity interaction Z-score,[4]; [15],0.405 ± 0.13
same,promoter activity interaction Z-score,[4]; [16],-0.176 ± 0.36
same,promoter activity interaction Z-score,[4]; [17],-0.103 ± 0.18
same,promoter activity interaction Z-score,[4]; [18],0.939 ± 0.087
same,promoter activity interaction Z-score,[4]; [19],-1.49 ± 0.031
same,promoter activity interaction Z-score,[4]; [20],-1.22 ± 0.88
same,promoter activity interaction Z-score,[4]; [21],-1.65 ± 0.29
same,promoter activity interaction Z-score,[4]; [22],-2.13
same,promoter activity interaction Z-score,[5]; [7],2.83 ± 0.11
same,promoter activity interaction Z-score,[5]; [8],2.9 ± 0.097
same,promoter activity interaction Z-score,[5]; [9],3.15 ± 0.6
same,promoter activity interaction Z-score,[5]; [10],3.26 ± 0.44
same,promoter activity interaction Z-score,[5]; [11],4.46 ± 0.059
same,promoter activity interaction Z-score,[5]; [12],4.28 ± 0.14
same,promoter activity interaction Z-score,[5]; [13],5.3 ± 1.6
same,promoter activity interaction Z-score,[5]; [14],4.33 ± 0.021
same,promoter activity interaction Z-score,[5]; [15],6.809 ± 0.059
same,promoter activity interaction Z-score,[5]; [16],7.02 ± 1.1
same,promoter activity interaction Z-score,[5]; [17],7.7 ± 0.67
same,promoter activity interaction Z-score,[5]; [18],5.69 ± 0.3
same,promoter activity interaction Z-score,[5]; [19],13.3 ± 0.42
same,promoter activity interaction Z-score,[5]; [20],13.9 ± 0.57
same,promoter activity interaction Z-score,[5]; [21],13.2 ± 0.83
same,promoter activity interaction Z-score,[5]; [22],7.48 ± 0.55
same,promoter activity interaction Z-score,[6]; [7],0.284 ± 0.95
same,promoter activity interaction Z-score,[6]; [8],0.749 ± 0.29
same,promoter activity interaction Z-score,[6]; [9],0.775 ± 0.4
same,promoter activity interaction Z-score,[6]; [10],-0.838 ± 0.78
same,promoter activity interaction Z-score,[6]; [11],-0.11 ± 0.4
same,promoter activity interaction Z-score,[6]; [12],1.44 ± 1.1
same,promoter activity interaction Z-score,[6]; [13],0.62 ± 0.32
same,promoter activity interaction Z-score,[6]; [14],0.0157 ± 0.29
same,promoter activity interaction Z-score,[6]; [15],2.66 ± 0.41
same,promoter activity interaction Z-score,[6]; [16],3 ± 0.23
same,promoter activity interaction Z-score,[6]; [17],2.88 ± 0.087
same,promoter activity interaction Z-score,[6]; [18],-0.245 ± 1.2
same,promoter activity interaction Z-score,[6]; [19],3.73 ± 0.21
same,promoter activity interaction Z-score,[6]; [20],6.42 ± 0.38
same,promoter activity interaction Z-score,[6]; [21],3.99 ± 0.79
same,promoter activity interaction Z-score,[6]; [22],-0.515 ± 0.099
